# Screening data as filed in PubChem.
# Shown are actives, neighbours in structure and some others; about 19% of the full set was active somewhere.
# Lassa entry inh – inhibitors of Lassa virus binding or cell entry. Lassa virus pseudotype entry inhibition, cell reporter. Potency, µM (titrated, usually from 37.9 µM), inactives show at the top dose activity change, negative = inhibition, most hits filed as inhibitors. actives 1.2% (n = 300,000). AID 540256; calls by dose curve; tested in HEK293 cells; further: potency means the concentration at half of the fitted maximal effect; on the % scale 0 is the no-effect control and ±100 the full control effect; nearly all actives have a fitted effect of over 50% in size
# Pf growth 96h – P. falciparum growth inhibition at 96 hours; actives 6.9% (n = 320,000); AID 504834; P. falciparum luciferase reporter growth, 96 h; Potency, µM (doses to about 28.7 µM), without a hit: at the highest dose activity change, negative = inhibition, most hits filed as inhibitors; further: potency means the concentration at half of the fitted maximal effect; on the % scale 0 is the no-effect control and ±100 the full control effect
#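 P. falciparum expressing integrated firefly luciferase, in erythrocytes at 2% hematocrit, 0.05% parasitemia, incubated with compounds 96 h at 37 C, 5% CO2. Growth inhibition read as loss of luminescence; two-generation exposure targets delayed-death apicoplast inhibitors.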
# Marburg entry inh – inhibitors of Marburg virus binding or cell entry | Marburg virus pseudotyped entry inhibition, cell reporter | actives 1.8% (n = 300,000) | AID 540276 | Potency, µM (highest dose often 37.8 µM), without a hit: at the highest dose activity change, negative = inhibition, most hits filed as inhibitors; calls by dose curve; tested in HEK293 cells; further: potency means the concentration at half of the fitted maximal effect; on the % scale 0 is the no-effect control and ±100 the full control effect
# Shiga toxin inh – Shiga toxin inhibition | Vero cells, Shiga toxin protein synthesis inhibition reporter | inhibition, % at 38.7 µM | actives 9.2% (n = 290,000); in the data active means inhibition mostly above about 28%, no sharp cut-off; inactive means mostly below about 43%; further: 0% is about no effect
# CHX counter – counter-screen hit for Shiga toxin inhibitors, cycloheximide. actives 12% (n = 300,000). AID 2314. max response, %. cell reporter, cycloheximide protein synthesis inhibition counterscreen; in the data active means max response mostly above about 13%, no sharp cut-off; inactive means mostly below about 14%; further: read at 38.3 µM for the half of the compounds with a filed dose; 0% is about no effect
# Pf growth 48h – P. falciparum growth inhibition at 48 hours (one generation); AID 504832; actives 5.9% (n = 310,000); P. falciparum luciferase growth in erythrocytes, 48 h; Potency, µM (top dose mostly 28.7 µM), inactives show at the highest dose activity change, negative = inhibition, actives largely listed as inhibitors; further: potency means the concentration at half of the fitted maximal effect; on the % scale 0 is the no-effect control and ±100 the full control effect
#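 Cell-based growth assay: transgenic P. falciparum expressing firefly luciferase, cultured in red cells within RPMI 1640 containing 0.5% w/v Albumax, 24 mM bicarbonate and gentamycin. A drop in luciferase activity indicates inhibition.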
# The depositor's hits bear a star; ? = inconclusive; / = no result shown; + = active, no number; [ ] = another dose, or the depositor's remark. Unless noted, the call rests on the fitted dose curve; in most records, active means well fitted inhibition curve with a large enough effect; inconclusive means small, poorly fitted or top-dose-only effect, or another doubt; inactive means no such curve, though single readings can be large or run the other way.
SMILES,Lassa entry inh,Pf growth 96h,Marburg entry inh,Shiga toxin inh,CHX counter,Pf growth 48h
Cc1ccc(Cl)cc1Nc1nc(-c2sc(NC(=O)C(C)(C)C)nc2C)cs1,/,5.2µM*,/,6,14,8.3µM*
O=C(CCl)N(O)c1ccc(C=Cc2ccccc2)cc1,8.9µM*,/,?,/,/,/
Cc1ccc(-c2noc(-c3ccccc3F)n2)cc1,?,49%,?,108*,27*,216%
Cc1cc(N2CCCC2=O)cc(C)c1S(=O)(=O)NCCOc1ccc(C(C)(C)C)cc1,12µM*,?,?,0,-5,13µM*
O=C(CCCn1c(=O)c2ccccc2n(Cc2ccccc2)c1=O)NCc1ccco1,-24%,72%,?,-4,13,/
c1cncc(-c2nc(-c3ccco3)cs2)c1,3%,/,23%,79*,27*,44%
COc1ccc(NC(=O)C/C(C)=N/NC(=O)C(=O)NC2CCCCC2)c(OC)c1,-1%,?,?,13,-4,7%
CC(=O)Nc1ccccc1C(=O)OCc1ccc(C(=O)c2ccccc2)cc1,?,77%,?,36,24*,31%
CCc1ccc(-c2cc(C)no2)cc1S(=O)(=O)N1CC(=O)Nc2ccccc21,23%[46.1 µM],54%,16%[46.1 µM],-5,-4,-23%
CC(=O)N1CCN(S(=O)(=O)c2ccc(S(=O)(=O)NC3CC3)cc2)CC1,-1%,/,5%,-11,-1,12%
C/C(=N\NC(=O)CSc1nc2ccccc2s1)c1ccco1,?,21%,?,48*,17*,45%
COc1ccc(NC(=O)C2CCN(C(=O)c3cccs3)CC2)cc1,2%,/,3%,-12,1,-4%
CCOC(=O)C1(Cc2ccccc2C)CCCN(C(=O)c2cc(CC)nn2C)C1 (stereo not drawn),/,6%,/,15,-1,?
Cc1cccc(NC(=S)NC(=O)/C=C/c2ccco2)c1,?,14%,?,32,10,11%
CCOC(=O)c1sc(NC(=O)CSc2nncn2C)nc1C,-11%,337%,-7%,1,-1,32%
COC1CCCN(Cc2nc(Cc3ccccc3F)no2)C1 (stereo not drawn),12%[46.1 µM],-8%,1%[46.1 µM],4,11,6%
Cc1cc(C)n(S(=O)(=O)c2cc(Cl)ccc2Cl)n1,6%,0%,-1%,-17,-2,10µM*
COc1ccc(OC)c(C2CC(=O)Nc3cc(OC)c(OC)c(OC)c32)c1 (stereo not drawn),-16%,24%,-10%,-3,-6,/
CCOC(=O)c1ccc(NC(=S)NN2CCOCC2)cc1,?,?,?,39*,32*,77%
COc1ccc(-n2c(Cc3cccn3C)nnc2SCC(=O)Nc2ccc(C(C)=O)cc2)cc1,/,0.47µM*,/,-4,-2,/
Cc1cc(C(=O)COC(=O)C(C)NC(N)=O)c(C)n1Cc1ccco1 (stereo not drawn),-28%,16%,?,94*,35*,24%
O=C(NC1=NCCS1)C1Cc2ccccc2CN1C(=O)c1ccccc1 (stereo not drawn),16%,?,20%,84*,28*,13%
Cn1c(=N)n(CC(=O)C(C)(C)C)c2ccccc21,24%,16%,-4%[46.1 µM],148*,27*,?
Cc1c(C)c2ccc(OCC(=O)Nc3ccccn3)cc2oc1=O,/,149%,/,62*,34*,123%
COc1ccc(N(CC(=O)N2CCN(Cc3ccccc3)CC2)S(=O)(=O)c2ccccc2)cc1,-1%,5.9µM*,?,-2,-3,?
SMILES,Lassa entry inh,Pf growth 96h,Marburg entry inh,Shiga toxin inh,CHX counter,Pf growth 48h
Cc1ccc(-c2cc(C(=O)NCCCN3CCOCC3)c3ccccc3n2)cc1C,/,?,21%[46.1 µM],47*,8,-96%
CC(C)CCNC(=O)/C=C/c1ccc(Br)cc1,1.6µM*,-18%,?,100*,37*,26%
COc1ccc(C(C(=O)NC2CCCCC2)N(C(=O)CCl)c2cccc(Cl)c2)cc1 (stereo not drawn),3.5µM*,?,?,10,5,?
CCCCCCCC1Cc2ccccc2C(C(C(=O)OC)C(=O)OC)N1C(=O)OC (stereo not drawn),?,/,-2%[14.2 µM],/,/,/
CCOc1ccccc1NC(=S)N1CCN(c2cccc(OC)c2)CC1,/,?,/,-8,1,-27%
CCOc1ccccc1NC(=O)N1CCC2(CC1)OCCO2,21%,12%,21%,-4,-2,6%
